In the library only some 3.8% were active in any assay of this set; here they are far more common.
ELG1 DNA repair: qHTS screen for small molecules that inhibit ELG1-dependent DNA repair in human embryonic kidney (HEK293T) cells expressing luciferase-tagged ELG1 | HEK293T ELG1-luciferase reporter, luminescence, 16 h; DNA damage induced by 5-fluorouridine | Potency, µM (top dose mostly 46.1 µM), most hits filed as inhibitors | hit rate 2.3% among 330,000; also: nearly all actives have a fitted effect of over 55% in size
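Luminescence from the luciferase reporter, measured 30 min after ONE-Glo reagent at room temperature, was the read-out. Beforehand, 2,000 cells per well were exposed for 16 hr at 37 °C to 5-fluorouridine together with compound or vehicle.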
Nrf2 ARE act: qHTS of Nrf2 Activators. Potency, µM (series often up to 46.1 µM), hits mostly activators. hit rate 0.31% among 410,000. AREc32 ARE-luciferase reporter (MCF7-derived line), luminescence, 24 h; also: nearly all actives have a fitted effect of over 65% in size
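Luminescent ARE reporter assay in AREc32_Fluc cells: overnight plating at 37 deg C, 24 hr compound incubation, Steady-Glo added, 30 min RT before reading.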
Nrf2 block: Nrf2 qHTS screen for inhibitors | hit rate 2.1% among 360,000 | A549 ARE-Fluc reporter, luciferase luminescence, 18-24 h | Potency, µM (top dose mostly 46 µM), usual class: inhibitors; also: nearly all actives have a fitted effect of over 60% in size
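In this cell-based qHTS, ARE-driven firefly luciferase in A549 cells reports Nrf2 activity; the luminescent signal after BugLite lysis is the measured value, with a prior CellTiter-Fluor read for cell health.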
A549 viability: Nrf2 qHTS screen for inhibitors: counterscreen for cytotoxicity; Potency, µM (top dose mostly 46 µM), actives largely listed as inhibitors; A549 ARE-Fluc cells, CellTiter-Fluor viability, 18-24 h; AID 504648, 2011; hit rate 0.16% among 390,000
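A549 ARE-Fluc cells in 5% FBS OPTI-MEM, 5000 cells/well, rested 2 h then exposed to compounds in concentration-response for 18-24 h at 37 °C. Viability by CellTiter-Fluor fluorescence (Ex 405/Em 525) after 30 min; luciferase luminescence (BugLite, 15 min, RT) read afterwards.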
IDH1 R132H inh: qHTS for Inhibitors of mutant isocitrate dehydrogenase 1 (IDH1): qHTS; Potency, µM (top dose mostly 76.6 µM), usual class: inhibitors; IDH1-R132H enzyme, NADPH consumption, diaphorase/resazurin fluorescence; hit rate 0.093% among 390,000; also: nearly all actives have a fitted effect of over 65% in size
Target sequence (O75874 whole entry R132H, stated change not applied): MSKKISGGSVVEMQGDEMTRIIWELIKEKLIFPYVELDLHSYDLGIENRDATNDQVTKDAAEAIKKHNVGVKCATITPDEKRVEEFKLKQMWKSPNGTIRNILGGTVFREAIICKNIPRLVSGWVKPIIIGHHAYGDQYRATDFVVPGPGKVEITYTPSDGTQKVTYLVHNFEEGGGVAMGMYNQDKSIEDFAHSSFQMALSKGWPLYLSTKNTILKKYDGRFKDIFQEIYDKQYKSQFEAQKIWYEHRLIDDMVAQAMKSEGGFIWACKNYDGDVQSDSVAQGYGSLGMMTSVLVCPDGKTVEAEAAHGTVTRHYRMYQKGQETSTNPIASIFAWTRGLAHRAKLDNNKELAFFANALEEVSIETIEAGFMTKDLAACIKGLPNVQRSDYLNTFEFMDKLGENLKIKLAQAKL
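IDH1-R132H (0.5 ug/mL dispensed) in pH 7.5 Tris buffer was preincubated 30 min with compound, then given a substrate mix of 0.016 mM NADPH and 2 mM alpha-KG for 80 min at room temperature; remaining NADPH was read by diaphorase/resazurin fluorescence.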
A number is an active result; . = inactive; ? = inconclusive; / = not tested or not shown; ! = not active in a repeat; [ ] = remark or other dose. Calls follow the shape of the dose curve; as a rule, active = well fitted curve in the direction sought with a large enough effect; inconclusive = small, poorly fitted or top-dose-only effect, or another doubt; inactive = no such curve, though single readings can be large; an effect the other way counts as inactive or inconclusive.

SMILES	ELG1 DNA repair	Nrf2 ARE act	Nrf2 block	A549 viability	IDH1 R132H inh
O=C(Nc1ccc2ccccc2n1)c1ccccc1	?	11µM	?	.	.
CCSc1nnc(NC(=O)C(C(F)(F)F)C(F)(F)F)s1	.	?	.	.	.
CC(NC(=S)NC1CCCCC1)c1ccc(C(C)(C)C)cc1 (stereo not given)	.	.	?	.	.
Cc1ccccc1CNC(=O)CN1C(=O)CCCc2ccccc21	/	.	?	.	.
COC(=O)c1cccc(NC(=O)CSc2nc3cccnc3n2C)c1	13µM	.	?	.	.
Cc1ccc(NS(=O)(=O)c2csc(C(N)=O)c2)cc1C	.	.	16µM	.	.
Cc1ccc(C)c(-c2nnc(NC(=O)c3ccc4c(c3)OCCO4)o2)c1	/	.	/	.	.
CC(=O)c1c(C)[nH]c(C(=O)CN(C)CC(=O)Nc2ccccc2Cl)c1C	18.3µM	.	?	.	.
CCc1c(C)nc2ncnn2c1NCCc1ccc(OC)c(OC)c1	11.6µM	.	/	.	.
Cc1csc(SCC(=O)NC(C)C2CC3CCC2C3)n1 (stereo not given)	.	.	.	.	.
Cc1ccc(-c2cn(-c3ccc(OC(F)F)cc3)c3[n+]2CCCCC3)cc1	9.2µM	.	?	.	.
Cc1ccccc1CN(c1ccc(C(=O)N2CCc3ccccc3C2)cc1)S(C)(=O)=O	15µM	.	15µM	.	.
Cc1ccc(NC(=O)/C(=C/c2cccc([N+](=O)[O-])c2)NC(=O)C2CCCCC2)c(C)c1	?	.	9.2µM	.	.
CCCn1c(CC)nc([N+](=O)[O-])c1S(=O)(=O)c1ccccc1	?	.	21µM	?	.
Cc1ccc(-c2nn(-c3cccc([N+](=O)[O-])c3)c3c2cnc2ccc(F)cc23)cc1	/	.	/	.	.
Cc1cccc(NC(=O)CSc2nc(COc3ccccc3)nc3ccccc23)c1C	?	.	25.9µM	?	.
O=S(=O)(c1ccc(SCCOc2ccc(Br)cc2)nc1)N1CCCC1	.	.	16.4µM	.	.
CCC(=O)Nc1nc(C)c(-c2csc(Nc3cccc(C(=O)O)c3)n2)s1	.	.	.	.	.
COc1cc(COCC(O)CN2CCN(CCN3C(=O)c4cccc5cccc(c45)C3=O)CC2)cc(OC)c1OC (stereo not given)	12µM	.	.	.	.
COc1ccc(NC(=O)N2CCN(c3nc(-c4cccc(OC)c4)cs3)CC2)cc1	18.4µM	.	?	.	.
CC(C)NC(=O)N(C)C[C@H]1Oc2c(NC(=O)Cc3ccccc3)cccc2C(=O)N([C@H](C)CO)C[C@@H]1C	.	.	.	.	.
COc1ccc(NC(=O)CN(c2c(C)cccc2C)S(C)(=O)=O)cc1	.	.	.	.	.
CC(C)(C)C(=O)Nc1ccc(NC(=O)c2ccco2)nc1	?	.	2.1µM	.	.
CCOC(=O)N1CCN(C(=O)c2ccc3c(=O)n(Cc4ccccc4)c(=S)[nH]c3c2)CC1	.	.	.	.	.
COc1ccc(NS(=O)(=O)c2ccc3c(c2)CC(C)N3C(C)=O)c(OC)c1 (stereo not given)	/	.	.	.	.
SMILES	ELG1 DNA repair	Nrf2 ARE act	Nrf2 block	A549 viability	IDH1 R132H inh
CC(=O)N1CCN(Cc2nc3cc(NC(=O)COc4cccc(C)c4)ccc3n2C)CC1	.	.	23µM	.	.
CCCCN=c1scc(-c2ccc3c(c2)NC(=O)CO3)n1N=C1CCCC1	23µM	.	/	.	.
Cc1cccc(CS(=O)(=O)c2ncc(Cl)c(C(=O)Nc3c(C)cccc3C)n2)c1	.	.	15µM	?	.
O=C(Nc1ccc(F)cc1)c1cc(S(=O)(=O)Nc2ccc(F)cc2)cs1	.	.	18µM	?	.
COc1ccc(NC(=O)c2cc(S(=O)(=O)Nc3ccc(OC)cc3)cs2)cc1	?	.	?	.	.
CCC(C)(C)C1CCc2[nH]nc(C(=O)NCCCNC(=O)OC(C)(C)C)c2C1 (stereo not given)	?	.	26µM	.	.
O=C(Nc1nc2c(F)cccc2s1)c1ccc([N+](=O)[O-])o1	?	10µM	.	.	.
COCCCNC(=S)N1CCN(c2nc(-c3ccc(Cl)cc3)cs2)CC1	/	.	/	/	.
N#CCCN(C(=O)CSc1nc2nc(-c3cccs3)cc(C(F)(F)F)c2c(=O)[nH]1)c1ccccc1	?	.	21µM	.	?
COCCCn1c(N)c(-c2nc3ccccc3n2C)c2nc3ccccc3nc21	?	.	20.6µM	.	.
CN1CCN(c2ccccc2NC(=O)c2ccc(-c3ccc(Cl)cc3Cl)o2)CC1	21µM	.	/	.	.
Cn1c(SCC(=O)N2CCOCC2)ncc(C(=O)Nc2ccccc2)c1=O	/	.	/	.	.
CCOc1cc(/C=N/NC(=O)c2ccc(CN3CCOCC3)cc2)ccc1OCc1ccccc1	18.4µM	.	?	.	.
COc1ccc(/C=N/Nc2cc(C)nc(N3CCOCC3)n2)cc1	?	.	?	.	.
CCOC(=O)c1cccc(NC(=O)Nc2ccc3c(c2)N(C)C(=O)c2ccccc2S3)c1	/	.	20.6µM	.	?
C=CCN(Cc1ccc(OC)c(OC)c1)C(=O)c1cc2cc(F)ccc2[nH]1	.	.	23µM	?	.
Cc1cc(C)cc(OCC(=O)NNC(=O)c2ccccn2)c1	?	.	10.3µM	.	.
CCOC(=O)c1ccc(CNC(=O)CSc2nc(NC(=O)c3ccccc3)c3c(C)c(C)oc3n2)cc1	15µM	.	?	.	.
Nc1c(C(=O)NCc2ccc3c(c2)OCO3)c2nc3ccccc3nc2n1CCCN1CCOCC1	?	.	.	.	.
CCOC(=O)c1sc(NC(=O)c2cccnc2)c(C#N)c1C	18.4µM	.	.	.	.
O=C(COC(=O)C12CC3CC(CC(O)(C3)C1)C2)NCc1ccco1	/	/	.	.	/
O=C(CN1CCN(c2ccc(O)cc2)CC1)Nc1ccc(SC(F)F)cc1	9.2µM	.	?	.	.
Cc1occc1-c1nnc(SCC(=O)N2CCN(c3ccccc3)CC2)n1C	?	.	.	.	.
CCOc1ccccc1NC(=O)CCS(=O)(=O)c1ccc2c(c1)oc(=O)n2C	/	.	.	.	.
CC(O)CNc1nc2c(c(=O)n(C)c(=O)n2C)n1Cc1cccc(Br)c1 (stereo not given)	.	.	16.4µM	.	.
O=C(Cn1c(=O)n(Cc2ccc(Cl)cc2)c(=O)c2cccnc21)Nc1ccccc1C(F)(F)F	/	.	.	.	.
Cc1nc2c(-c3ccc(Cl)cc3)c(C)[nH]n2c(=O)c1Cc1ccccc1	4.1µM	.	15µM	?	.
